# Hits are enriched below; roughly 3.4% of the tested compounds scored in any of these assays.
# PLC-beta3 inh: inhibitors of human phospholipase C beta3 | 370,000 tested, 0.18% active | inhibition, % at 12.2 µM | Purified PLC-beta3, fluorogenic substrate, fluorescence | Q01970 | AID 720704; in the data active means inhibition above about 11%;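 further: 0% = median of compound wells on plate and 100% = full blocker control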
# KLK7 zymogen act: activators of human kallikrein-7 zymogen; P49862; purified proKLK7, EDANS-DABCYL substrate fluorescence; 100% is mature enzyme control, 0% vehicle; activation, % at 7 µM; 370,000 tested, 0.9% active; AID 652039;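 active means activation above the mean of all tested compounds plus 3 SD, computed per campaign excluding outliers beyond control limits, cut at about 13% in these data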
# ADAM17 inh: inhibitors of human ADAM17; 370,000 tested, 0.83% active; recombinant ADAM17, EDANS/DABCYL FRET peptide cleavage; AID 720648; inhibition, % at 6.95 µM;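 active means inhibition above the mean of compounds lying between control limits plus 3 SD, set per campaign, cut at about 8.5% in these data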;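 further: 0% = DMSO-only wells as the low control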
# HGIII-sPLA2 inh: Blocks human group III sPLA2 activity | inhibition, % at 12.2 µM | QFRET BODIPY PC-A2 liposome hydrolysis, fluorescence | AID 743126 | 370,000 tested, 0.56% active;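 active means inhibition above mean plus 3 SD of compounds lying within the high and low control bounds, cut at about 19% in these data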;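 further: 0% = median of test compound wells and 100% = no enzyme DMSO wells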
# Target sequence (Q9NZ20 whole entry, looked up): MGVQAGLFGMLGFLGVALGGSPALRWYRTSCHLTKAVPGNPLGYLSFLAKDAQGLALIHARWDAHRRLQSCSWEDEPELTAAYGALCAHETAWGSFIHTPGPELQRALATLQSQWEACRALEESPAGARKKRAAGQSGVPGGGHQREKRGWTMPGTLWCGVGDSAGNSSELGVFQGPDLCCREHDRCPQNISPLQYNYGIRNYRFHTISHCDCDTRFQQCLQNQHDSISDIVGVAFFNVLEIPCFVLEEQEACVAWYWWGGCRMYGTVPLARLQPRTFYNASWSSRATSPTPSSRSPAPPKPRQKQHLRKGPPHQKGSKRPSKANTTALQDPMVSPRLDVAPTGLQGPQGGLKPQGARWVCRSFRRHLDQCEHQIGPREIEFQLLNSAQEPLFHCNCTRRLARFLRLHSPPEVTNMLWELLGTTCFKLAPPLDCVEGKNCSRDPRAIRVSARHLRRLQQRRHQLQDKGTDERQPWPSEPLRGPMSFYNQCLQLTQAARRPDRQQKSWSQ
# ADAM10 inh: ADAM10 inhibition, QFRET primary screen; inhibition, % at 7 µM; recombinant ADAM10, EDANS/DABCYL FRET peptide cleavage, 3 h; AID 720582; 370,000 tested, 0.62% active; O14672;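 active means inhibition above a per-campaign cutoff equal to the mean of compounds falling between control-based bounds plus 3 SD, cut at about 20% in these data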;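 further: 0% = DMSO wells while the 100% control is not disclosed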
# PLCg1 inh: PLC-gamma1 (human) inhibition, primary screen; P19174; purified PLC-gamma1, fluorogenic substrate, fluorescence; inhibition, % at 12.2 µM; 370,000 tested, 0.84% active; in the data active means inhibition above about 9.5%
# sPLA2 confirm: human GIII-sPLA2 inhibition, confirmation; 2,000 tested, 34% active; recombinant hGIII-sPLA2, BODIPY PC-A2 QFRET fluorescence; inhibition, % at 12.2 µM; shares compounds with HGIII-sPLA2 inh;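 active means mean inhibition across triplicates above the hit cutoff set in the earlier primary screen, cut at about 19% in these data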;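 further: 0% = enzyme with DMSO and 100% = DMSO wells lacking enzyme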
# 535nm interf: 535nm fluorescence interference, HGIII-sPLA2 counter-screen; shares compounds with HGIII-sPLA2 inh; BODIPY FL product fluorescence interference, QFRET; inhibition, % at 12.2 µM; 2,000 tested, 8.5% active;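 active means average inhibition above the solvent-only control mean plus 3 SD, cut at about 6% in these data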;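 further: 0% = DMSO with substrate plus product and 100% = DMSO with substrate alone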
# BODIPY interf DR: counter-screen for HGIII-sPLA2 inhibitors: 535nm fluorescence interference, dose response; 240 tested, under 10 active; BODIPY FL product fluorescence interference, cell-free; shares compounds with HGIII-sPLA2 inh; IC50, µM;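 active means IC50 at or below 10 µM; inactive means IC50 above 10 µM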
# An asterisk follows results filed as active; i = inactive; / = no result shown.
SMILES,PLC-beta3 inh,KLK7 zymogen act,ADAM17 inh,HGIII-sPLA2 inh,ADAM10 inh,PLCg1 inh,sPLA2 confirm,535nm interf,others
COc1ccc(CCNC(=O)Nc2nc(C(N)C3CCCCC3)cs2)cc1OC (configuration not stated),2,0,-5,22*,-5,0,5,-22,
O=C(NCc1cccnc1)c1ccccc1[N+](=O)[O-],8,0,4,25*,-9,-2,-2,-3,
COc1cccc(Nc2nc(C(N)CO)cs2)n1 (configuration not stated),-2,0,-7,21*,-17,-5,12,-6,
CN(CCC#N)C(=O)COC(=O)/C=C/c1cccs1,3,0,-1,20*,-12,7,-3,-5,
CC1CN(C(=O)c2cc3ccccc3cc2O)CC(C)O1 (configuration not stated),-68,-19,-8,3,-8,-65,/,/,
CC(C)(C)c1ccc(C(=O)NCC(=O)NNC(=O)c2ccccc2O)cc1,-29,-3,-19,21*,-88,-26,13,-5,
CCn1c(C2CCN(S(=O)(=O)c3ccc(OC)cc3)CC2)n[nH]c1=S,-1,0,-1,21*,-6,3,16,-1,
CCOc1ccccc1C1C(C(N)=O)=C(C)Nc2nc(CCCO)nn21 (configuration not stated),-5,1,-3,15,-37,-2,/,/,
O=c1c2ccccc2[nH]c2ccc(F)cc12,-297,-6,i,2,i,-272,/,/,
O=C(Oc1cccc2c(=O)[nH]ccc12)c1ccccc1,-2,5,5,-4,-3,3,/,/,
C=CCN1C(=O)[C@@H](CC(=O)NCCc2ccccc2OC)[C@]2(C(=O)OC)CCCCC=C12,2,0,-3,4,-2,2,/,/,
OC(c1ccc(F)cc1)c1nc(/C=C/c2ccccc2)cs1 (configuration not stated),-3,0,5,-13,7,-5,/,/,
CN(C)c1ccc(C=c2c3ccccc3n3c2cc(-c2ccccc2)[n+]3C)cc1,-96,1,-11,31*,-45,-77,56*,-26,BODIPY interf DR=>122
C#Cc1ccc([C@H]2C=C(C(=O)NCc3ccccc3)O[C@@H](OCC)[C@@H]2CCCO)cc1,-7,0,0,-5,1,-3,/,/,
CC(Sc1ccc(Cl)cc1)C(=O)NNC(=O)c1ccccc1O (configuration not stated),-12,-1,-8,23*,-3,-4,7,-3,
CCC(C)NS(=O)(=O)c1ccc2[nH]c(=O)oc2c1 (configuration not stated),4,0,0,0,-1,-1,/,/,
COc1ccc(Cl)cc1-c1n[nH]c(=S)n1C,-3,0,-1,24*,-13,6,16,-2,
O=C(NNc1ccccc1[N+](=O)[O-])Nc1ccc(Cl)c(Cl)c1,4,0,3,27*,8,6,28*,9.8*,
O=C1OC(c2ccccc2)/C(=C(/O)c2ccc(Cl)cc2)C1=O (configuration not stated),-5,0,-1,22*,5,8,-39,-3,
CCCCOc1ccc(-c2c(C#N)c(N)nc(SCC(N)=O)c2C#N)cc1,-48,-3,0,46*,6,-49,18,-8,
Cc1ccc(NC(=O)N2CCC(c3nc4ccc(Cl)cc4[nH]3)CC2)cc1F,-1,0,4,-16,8,0,/,/,
CC(C)CN1C(=O)[C@@]2(CC(=O)N(C)C2c2ccccc2)c2cc(-n3cc(CN(C)C)nn3)ccc21 (some centres not stated),-5,0,0,11,-13,-2,/,/,
CN(C)c1ccc(C=c2c3ccccc3n3c2c2c([n+]3C)CCCC2)cc1,-23,0,-11,39*,-44,-16,49*,-24,BODIPY interf DR=>122
CCCCCCCCN1C(=O)[C@@H](CC(=O)N2CCN(C(=O)OCC)CC2)C[C@@]2(C(=O)OC)C1=C[C@H](C(C)(C)C)O[C@@H]2C,7,0,-1,-4,-2,-1,/,/,
Nc1[nH]c(C(=O)c2ccccc2)c(-c2ccccc2C(F)(F)F)c1C(=O)c1cccs1,-19,0,0,20*,2,-13,10,-6,
SMILES,PLC-beta3 inh,KLK7 zymogen act,ADAM17 inh,HGIII-sPLA2 inh,ADAM10 inh,PLCg1 inh,sPLA2 confirm,535nm interf,others
S=C(NCCc1ccccc1)Nc1ncccn1,0,0,0,20*,-2,0,10,-3,
O=C(c1cccs1)N1CC[C@H]2[C@H](CCCN2Cc2cc(F)cc(F)c2)C1,-4,0,-5,10,-10,1,/,/,
Cc1[nH]c2ccccc2c1CC(=O)Nc1ccc(Nc2cccnc2)c(-c2ccc(-c3ccccc3)cc2F)c1,-64,-7,-37,-1,-116,-50,/,/,
COc1cccc2cc(C(=O)NCCc3ccccc3)oc12,-20,0,0,-3,-7,-4,/,/,
CCOc1ccc(C(=O)NCC2CCCO2)cc1OCC (configuration not stated),2,-1,-1,6,2,0,/,/,
Cn1nccc1C(=O)N1CCc2ccccc21,6,-1,-3,87*,7,9,-1,-1,
O=C(C[n+]1ccc(/C=N/O)cc1)N1CCCCC1,-12,1,-4,22*,-5,2,-4,-3,
CC(C)(C)c1ccc(S(=O)(=O)N2CCCC(C(=O)NCc3ccco3)C2)cc1 (configuration not stated),-5,0,0,-20,-1,-3,/,/,
COc1cccc(OCC(=O)NNC(=O)c2ccc3ccccc3c2O)c1,-110,-8,-150,36*,-428,-70,33*,3,BODIPY interf DR=>122
N#Cc1ccc(C(=O)Nc2nc3ccccc3[nH]2)cc1,-12,0,2,23*,7,-3,19,0,
C/C(=N\NC(=S)NCCc1ccccc1)c1ccc(Cl)cc1Cl,-7,0,1,6,8,-1,/,/,
COc1ccc(NC(=S)NC2CC3CCC2C3)c(OC)c1 (configuration not stated),-10,0,-2,21*,-13,-6,20*,-1,
O=C(CN1CCN(C2CCCCC2)CC1)NCCC1=CCCCC1,2,0,-1,20*,0,4,4,-19,
